# Screening results: PubChem, National Center for Advancing Translational Sciences (NCATS)
# Hits are enriched below; roughly 2.4% of the tested compounds scored in any of these assays.
# D2 ag-1: agonists of human D2 dopamine receptor (beta-arrestin); 0.084% of 360,000 active; P14416; activation, % (test concentration not listed); DiscoveRx PathHunter D2 beta-arrestin, luminescence, 90 min; 100% = 57 uM dopamine signal; in the data active = activation above about 40%; inconclusive = between about 15% and that limit
# Target sequence (P14416 whole entry, looked up): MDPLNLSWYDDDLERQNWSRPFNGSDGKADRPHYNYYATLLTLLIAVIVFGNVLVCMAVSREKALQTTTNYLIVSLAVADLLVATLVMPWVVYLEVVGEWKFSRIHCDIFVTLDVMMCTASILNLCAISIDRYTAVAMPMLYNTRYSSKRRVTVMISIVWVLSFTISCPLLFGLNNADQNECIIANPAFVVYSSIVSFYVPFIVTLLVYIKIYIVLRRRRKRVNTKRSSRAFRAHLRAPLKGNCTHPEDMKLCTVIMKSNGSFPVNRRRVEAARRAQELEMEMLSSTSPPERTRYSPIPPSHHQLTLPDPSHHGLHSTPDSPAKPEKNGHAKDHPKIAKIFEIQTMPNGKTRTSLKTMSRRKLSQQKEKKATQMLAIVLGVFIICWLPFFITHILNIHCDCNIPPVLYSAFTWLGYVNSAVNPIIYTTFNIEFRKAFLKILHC
#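 DiscoveRx PathHunter D2 beta-arrestin cells (2,100/well) attached overnight, then compound-stimulated 90 min at 37 C in HBSS/10 mM HEPES/0.1% Tween-20 buffer; beta-galactosidase complementation read by luminescence after 1 h at ambient temperature. Dopamine 57 uM final (EC100) as control.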
# D2 PAM-1: potentiates the human D2 dopamine receptor allosterically. P14416. AID 624464. DiscoveRx D2 beta-arrestin cells, luminescence, 90 min; 100% = 57 uM dopamine signal. 0.23% of 360,000 active. potentiation, % (no concentration beside the values); in the data active = potentiation above about 50%; inconclusive = mostly about 30% to 49%
#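 D2 cells co-treated with compound plus 50 nM dopamine (EC20) for 90 min at 37 deg C to detect potentiation. Beta-arrestin recruitment was read as enzyme-fragment luminescence after 1 h at ambient temperature. Full response was set by 57 uM dopamine.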
# D2 ag-2: activates the human D2 dopamine receptor; activation, % at 2 µM; AID 485358; HEK293 T-REx D2 cells, calcium flux agonist mode; 0.53% of 340,000 active;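 active = activation over 3 SD above normal in the single-dose calcium agonist read, cut at about 30% in these data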; also: 0% is about no effect
#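 Agonism scored from kinetic calcium signal (1 read/sec, 180 s) following compound pin transfer, after a 10 s baseline. Cells: HEK293 Trex line expressing inducible D2 receptor coupled to calcium, dye-loaded after overnight culture at 30 C.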
# D2 antag: antagonizes the human D2 dopamine receptor | inhibition, % at 10 µM | 2% of 340,000 active | AID 485344 | HEK293 TREx D2 cells, calcium flux, dopamine EC80 | P14416; in the data active = inhibition above about 30%; inactive = below that, where a call was filed; also: 0% is about no effect
#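 Overnight-induced (tetracycline, 30 C) HEK293 T-REx cells carrying force-coupled D2 receive a no-wash calcium dye, then compound, then EC80 dopamine at 180 s; signals are read kinetically throughout.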
# D2 PAM-2: positive allosteric modulators of human D2 dopamine receptor; P14416; HEK293 T-REx D2, calcium flux, EC20 dopamine potentiation; potentiation, % at 10 µM; 0.34% of 340,000 active; AID 485347;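 active = potentiation over 3 SD above the plate norm, cut at about 30% in these data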; also: 0% is about no effect
#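 Calcium flux readout, no-wash dye, 1 read/s. Inducible HEK293 Trex D2 line, overnight 30 C. Compound alone 180 s (agonist flags), then EC20 dopamine, another 180 s to score potentiation.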
# * marks the source's active call; other numbers are inactive results; ? = inconclusive; nt = no result given.
SMILES,D2 ag-1,D2 PAM-1,D2 ag-2,D2 antag,D2 PAM-2
Cc1ncoc1C(=O)N1CCCC(C(=O)c2ccc(-c3ccccc3)cc2)C1 (centres undefined),0,-7,-1,52*,-6
Cc1cccc(-n2ncc(C(=O)NCc3ccccn3)c2C2CCN(C(=O)OC(C)(C)C)CC2)c1,nt,nt,0,nt,-4
C=CCNC(=S)NCc1ccccc1,-4,-10,-1,-3,2
CC1=C(C(=O)NCCc2ccc(Cl)cc2)C2(CCCCC2)OC1=O,nt,nt,1,nt,-10
COC(=O)c1[nH]c2ccc(Cl)cc2c1NC(=O)Oc1ccccc1,8,68*,0,-14,5
O=C(c1ccccc1)N1CCN(c2ccccc2F)CC1,2,-10,3,0,-18
Clc1ccc(-c2nnc(SCc3nc(-c4ccccc4)no3)o2)cc1,-5,-3,0,41*,-8
CC(=O)c1c(N2CCCC2)[nH]c(-c2ccccc2)nc1=S,-1,-20,2,2,-2
CCc1nnc(NC(=O)c2ccc(S(=O)(=O)N3CCCC(C)C3)cc2)s1 (centres undefined),-2,-3,-1,0,35*
O=[N+]([O-])c1nn(-c2cccc(Cl)c2)n(O)c1=NCc1cccnc1,?,59*,-1,0,0
Cc1ccc(C)c(Nc2nnc(-c3ccc(C)c(S(=O)(=O)NCC4CCCO4)c3)c3ccccc23)c1 (centres undefined),nt,nt,nt,nt,-1
CN(C)CCCNCCCNC(=O)c1ccccn1,-1,-4,-1,19,-5
CCOC(=O)c1c(C)[nH]c(C)c1C(=O)COC(=O)c1ccc(O)cc1,0,-3,4,-7,12
CC(CCN1CCN(c2ccc(F)cc2)CC1)c1ccccc1 (centres undefined),-5,-33,2,88*,-21
Cc1cc(SCC(=O)Nc2nsc(-c3ccc(C(C)(C)C)cc3)n2)nc2ccccc12,nt,nt,nt,nt,3
Cc1ccc2c(c1)NC(=O)C(CC(=O)NCCCN1CCN(c3cc(Cl)ccc3C)CC1)O2 (centres undefined),1,-8,0,53*,-28
N/C(=N\OC(=O)c1ccc2ccccc2c1)c1cccc([N+](=O)[O-])c1,?,108*,0,-5,9
Cc1ccc(C)c(N2CCN(C(=O)Cn3c(-c4cccs4)cc4ccccc43)CC2)c1,nt,nt,0,nt,1
CCOc1ccc(C(=O)NCCc2csc(-c3ccc(C(F)(F)F)cc3)n2)cc1OCC,nt,nt,2,nt,-4
CCC(OC(=O)c1ccco1)C(=O)NCc1ccc(C)cc1 (centres undefined),-2,2,1,66*,-25
N#C/C(=C\c1c(Cl)cccc1Cl)c1nc2ccccc2o1,?,58*,1,-6,5
CCCCC(=NCCc1c(C)[nH]c2ccc(OC)cc12)C1=C(O)CC(c2ccccc2)CC1=O (centres undefined),2,-20,6,-13,33*
CN1C(=O)C2(C(C#N)=C(N)N(c3cc(Cl)cc(Cl)c3)C3=C2C(=O)CC(C)(C)C3)c2ccccc21 (centres undefined),1,15,1,33*,-2
NC(=O)C1(N2CCCCC2)CCN(c2ccc3nnc(-c4ccccc4)n3n2)CC1,?,-4,0,-13,32*
COc1ccccc1C1CCN(Cc2c(C)[nH]c3ccccc23)CC1,1,-17,-1,56*,-16
SMILES,D2 ag-1,D2 PAM-1,D2 ag-2,D2 antag,D2 PAM-2
Cn1c(=O)c2sccc2n2c(CCCC(=O)NCc3cccnc3)nnc12,-5,-5,0,7,12
N#C/C(=C\c1ccccc1C(F)(F)F)C(=O)Nc1ccccc1,1,7,0,-4,6
NC(=O)C1(N2CCCCC2)CCN(C(=O)Nc2ccc(Cl)c(Cl)c2)CC1,nt,nt,0,nt,-28
COc1cccc(/C=N/NC(=O)CNC(=O)/C=C\c2ccccc2)c1O,3,2,0,54*,-16
Cc1ccc(C(=O)CN(C(=O)c2ccc(Cl)cc2)N2C(=O)c3ccccc3C2=O)cc1,-1,-3,-1,-7,-2
COc1ccc(C(NC(=O)C2CCN(CCOc3ccc(Cl)cc3Cl)CC2)c2cccs2)cc1 (centres undefined),70*,-18,nt,nt,nt
O=C(COc1ccccc1)N1CCN(c2ccccc2)CC1,-2,-10,1,30*,1
Cc1ccc(CNC(=O)c2c[nH]c3ccc(S(=O)(=O)Nc4ccc(C(C)C)cc4)cc3c2=O)cc1,nt,nt,0,nt,1
CCCN1CC=C2C(C#N)=C(N)C(C#N)(C#N)C(c3cccc(OC)c3OC)C2C1 (centres undefined),-3,-25,57*,5,-15
O=C(CSc1nc(-c2ccccc2)[nH]c1-c1ccccc1)Nc1ccc2c(c1)OCO2,nt,nt,-1,nt,0
Cc1ccc(N2CCN(CC(O)COc3ccccc3)CC2)cc1 (centres undefined),4,-23,0,39*,-22
O=S1(=O)CCOC[C@H](CC2CCCCC2)N1Cc1cccc(Cl)c1,-1,-5,0,-15,9
CC(CNc1ccccc1O)C(=O)O (centres undefined),?,68*,0,-1,5
COc1c2c(cc3c1C(CC(O)Cc1ccccc1)N(C)CC3)OCO2 (centres undefined),-1,-10,2,57*,-26
CSc1nc(C)cc(/C=C\c2ccccc2)c1C#N,-5,-15,-1,-8,41*
Cc1ccc(Cc2cnc(NC(=O)c3ccc4c(c3)CC(c3ccccc3)OC4=O)s2)cc1 (centres undefined),nt,nt,-1,nt,10
COc1ccc(/C(N)=N/OC(=O)c2ccc(C)c([N+](=O)[O-])c2)cc1OC,-1,2,-1,-4,5
COc1cc(C)nc(NCc2ccccc2)n1,-2,-12,0,23,-5
CC(=O)c1ccc(N2CCN(CC(O)COC(c3ccccc3)c3ccccc3)CC2)cc1 (centres undefined),-1,-12,-1,-17,37*
Cc1ccc(S(=O)(=O)Nc2ccc3nc(-c4cccc(Cl)c4)oc3c2)cc1,nt,nt,0,nt,5
CCOC(=O)C(=CNCC(=O)OC)C(=O)OCC,1,4,-1,36*,2
CCC(C)(C)NC(=O)CN(C(=O)CCC(=O)Nc1nccs1)c1ccc2c(c1)OCCO2,-2,-6,-2,1,31*
O=C(NCCc1cccc(F)c1)C1CCC(=O)N(C2CCCCCC2)C1 (centres undefined),5,-4,0,34*,-4
O=C(O)c1nn(CCOc2cccc(Cl)c2)c(=O)c2ccccc12,-3,1,0,-4,1
O=C(C1CC1)N1CCc2cc(Br)cc(S(=O)(=O)N3CCN(c4ccccn4)CC3)c21,-2,10,1,46*,-1
CCc1ccc(-c2cc(C)no2)cc1S(=O)(=O)NC(C)Cc1ccco1 (centres undefined),2,0,0,5,84*
CC(C)NC(=O)Cn1c(=O)nc(-c2ccccc2)c2ccccc21,nt,nt,2,nt,7
